Several values for one entry are separate records, joined by “and”; a condition that tells them apart may be missing. Equal entries are not always repeated. Inconclusive results are not listed. Activity calls are given as the source filed them. Unless noted, calls follow the shape of the full dose curve.
Columns and labels:
[1] = Nuclear factor erythroid 2-related factor 2/antioxidant responsive element (Nrf2/ARE) small molecule agonists: qHTS cell viability counter screen in human keratinocytes (AID 1919968; active = well fitted curve in the direction sought with a large enough effect in the repeat runs; an effect the other way counts as inactive or inconclusive; also: nearly all actives have a fitted effect of over 55% in size; also: potency is read from the fitted curve at half-maximal effect)
Outline: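 KeratinoSens HaCaT cells, 1,500/well, preincubated 5 h, then exposed to compounds in DMSO for 23 h at 37 C/5% CO2. Viability read as CellTiter-Fluor fluorescence after 1 h, in the same wells as the ARE-luciferase read.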

[2] = molecular target: KiSS-1 receptor (Homo sapiens) (UniProt Q969F8); test: Human kisspeptin (KISS1R) small molecule agonists, calcium flux assay in KISS1R-HEK293 cells (AID 1920064; active = well fitted curve in the direction sought with a large enough effect in the repeat runs; an effect the other way counts as inactive or inconclusive)
Outline: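 HEK293 cells stably expressing human KISS1R were loaded with calcium dye for 1 h at 37 C, then given compound; fluorescence (Ex/Em 480/540) was read kinetically for 3 min. Fifteen concentrations, triplicate.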

[3] = p53 small molecule agonists, cell-based qHTS assay with rat liver microsomes (AID 1963578)
Outline: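 Read-out is beta-lactamase reporter fluorescence (LiveBLAzer, 2 h, room temperature, dark) in p53RE-bla cells treated 16 h at 37 C with compound, rat liver microsomes and NADPH, both 0.5 mg/mL final.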

[4] = p53 small molecule agonists, cell-based qHTS assay with human liver microsomes: qHTS cell viability counter screen (AID 1963579); also: nearly all actives have a fitted effect of over 45% in size
Outline: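 Cells carrying the p53 response-element beta-lactamase reporter are treated for 16 h at 37 C with test compounds in the presence of human liver microsomes and NADPH (both 0.5 mg/mL final); ATP-based CellTiter-Glo luminescence then reports viability.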

[5] = p53 small molecule agonists, cell-based qHTS assay with rat liver microsomes: qHTS cell viability counter screen (AID 1963580); also: nearly all actives have a fitted effect of over 45% in size; also: potency is read from the fitted curve at half-maximal effect
Outline: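 p53RE-bla HCT-116 cells were exposed 16 h at 37 C to compounds with rat liver microsomes (0.5 mg/mL) and NADPH (0.5 mg/mL). Viability was measured in the same wells as ATP content by CellTiter-Glo luminescence.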

[6] = p53 small molecule agonists, cell-based qHTS assay: qHTS cell viability counter screen (AID 1963581); also: nearly all actives have a fitted effect of over 45% in size
Outline: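 p53RE-bla HCT-116 cells, compounds added 5 h after plating and incubated 16 h at 37 C. Cytotoxicity measured in the same wells as intracellular ATP by CellTiter-Glo luminescence after 30 min at room temperature.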

[7] = p53 small molecule agonists, cell-based qHTS assay (AID 1963582; active = well fitted activation curve with a large enough effect in the signal ratio in the repeat runs, not every such curve was filed as active; the % refers to the signal ratio)
Outline: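 p53RE-bla reporter cells, compounds added in DMSO after 5 h plating, incubated 16 h at 37 C. Beta-lactamase read via 2 h room-temperature LiveBLAzer B/G FRET substrate, fluorescence intensity.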

[8] = molecular target: 5-hydroxytryptamine receptor 2A (Homo sapiens) (UniProt P28223); test: 5-hydroxytryptamine receptor 2A (HTR2A) small molecule antagonists, cell-based qHTS assay (AID 1963586); also: nearly all actives have a fitted effect of over 45% in size
Outline: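 Antagonist-mode intracellular calcium assay: DOI (4 nM) added after 5 min compound pre-incubation at room temperature to dye-loaded HTR2A-CHO cells. Fluorescence followed for 3 min, sampled every second.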

[9] = molecular target: 5-hydroxytryptamine receptor 2A (Homo sapiens) (UniProt P28223); test: 5-hydroxytryptamine receptor 2A (HTR2A) small molecule agonists, cell-based qHTS assay (AID 1963587); also: nearly all actives have a fitted effect of over 30% in size
Outline: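 CHO cells stably expressing human HTR2A, plated 18 h, loaded with calcium dye 1 h at 37 C. Agonist mode: compounds added and intracellular calcium fluorescence recorded kinetically for 2 min at 1 sec intervals.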

[10] = molecular target: Muscarinic acetylcholine receptor M1 (Homo sapiens) (UniProt P11229); test: Cholinergic receptor muscarinic 1 (CHRM1) small molecule antagonists, cell-based qHTS assay (AID 1963588); also: nearly all actives have a fitted effect of over 40% in size
Outline: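 CHRM1-CHO calcium-flux assay, antagonist mode. Cells were seeded 18 h, dye-loaded 1 h at 37 C and given compound for 5 min at RT, then acetylcholine was added at 50nM. FDSS fluorescence was read 3 min; 15 concentrations, three runs.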

[11] = molecular target: Muscarinic acetylcholine receptor M1 (Homo sapiens) (UniProt P11229); test: Cholinergic receptor muscarinic 1 (CHRM1) small molecule agonists, cell-based qHTS assay (AID 1963589); also: nearly all actives have a fitted effect of over 35% in size
Outline: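 CHO cells stably expressing human CHRM1 were loaded with calcium dye for 1 h at 37 C, then compound was added in agonist mode. Intracellular calcium fluorescence was followed kinetically at 1 s intervals. Fifteen concentrations were tested in three independent runs.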

[12] = cAMP Responsive Elements (CRE) small molecule agonists, cell-based qHTS assay (AID 1963590)
Outline: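 CRE-bla HEK 293T cells, 2,000/well in DMEM with 10% dialyzed FBS and 25 mM HEPES, pre-incubated 18 h at 37 C, then exposed to compound 3 h at 37 C. Beta-lactamase reporter read with LiveBLAzer B/G FRET substrate after 2 h at room temperature.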

[13] = cAMP Responsive Elements (CRE) small molecule antagonists, cell-based qHTS assay (AID 1963591; active = well fitted inhibition curve with a large enough effect in the signal ratio in the repeat runs, not every such curve was filed as active; the % refers to the signal ratio)
Outline: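 CRE-bla HEK293T cells plated 18 h, then given compound plus NKH477 at 0.25 uM final for 3 h at 37C. Beta-lactamase reporter read with LiveBLAzer B/G FRET substrate after 2 h at room temperature.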

[14] = molecular target: Beta-2 adrenergic receptor (Homo sapiens) (UniProt P07550); test: Adrenergic beta2 receptor (ADRB2) small molecule antagonists, cell-based qHTS assay (AID 1963592); also: series mostly up to about 92 µM; nearly all actives have a fitted effect of over 50% in size
Outline: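 Cells (CHO, stable ADRB2 overexpression) incubated 18-20hr at 37C; compounds added from DMSO; agonist mix (1nM isoproterenol, 100uM IBMX, 25uM Ro-20-1724) added; 0.5hr RT; d2-cAMP and anti-cAMP-cryptate added; 1hr RT; 665/615 nm read.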

[15] = molecular target: D(2) dopamine receptor (Homo sapiens) (UniProt P14416); test: Dopamine D2 receptor (DRD2) small molecule agonists, cell-based qHTS assay (AID 1963594); also: nearly all actives have a fitted effect of over 35% in size
Outline: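 HEK293 cells stably expressing human DRD2, pre-treated with PDE inhibitor Ro20-1724 (0.1 mM final) and compound 10 min at room temperature, then stimulated with NKH477 (200nM […]) for 30 min. cAMP read by HTRF (665/620 nm).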

[16] = molecular target: D(2) dopamine receptor (Homo sapiens) (UniProt P14416); test: Dopamine D2 receptor (DRD2) small molecule antagonists, cell-based qHTS assay (AID 1963595; active = well fitted inhibition curve with a large enough effect in the signal ratio in the repeat runs, with a control signal flat; the % refers to the signal ratio)
Outline: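 Readout: HTRF cAMP, cAMP-d2 competing with cellular cAMP for anti-cAMP cryptate, read after 1 h. Cells: DRD2-HEK293. Conditions: 0.1 mM Ro20-1724, 12 nM quinpirole, 200 nM NKH477, 30 min RT.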

[17] = G protein-coupled receptor (GPCR) small molecule agonists, calcium flux assay: HEK293 wild type cell line counter screen (AID 1920065)
Outline: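 Wild-type HEK293 cells plated 18 h, loaded with calcium dye 1 h at 37 C, then compounds added in agonist mode (ATP as positive control). Kinetic fluorescence Ex/Em 480/540 recorded 3 min at 1 sec intervals; 15 concentrations, triplicate.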

[18] = p53 small molecule agonists, cell-based qHTS assay with human liver microsomes (AID 1963577)
Outline: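 Compounds act here after metabolic activation: human liver microsomes and NADPH, both at 0.5 mg/mL final, were co-added to p53RE-bla cells. Incubation ran 16 h at 37 C, followed by LiveBLAzer detection.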

[19] = Nuclear factor erythroid 2-related factor 2/antioxidant responsive element (Nrf2/ARE) small molecule agonists: luciferase reporter gene qHTS assay in human keratinocytes (AID 1919969); also: nearly all actives have a fitted effect of over 35% in size; also: potency is read from the fitted curve at half-maximal effect
[20] = molecular target: Gonadotropin-releasing hormone receptor (Homo sapiens) (UniProt P30968); test: Human gonadotropin-releasing hormone receptor (GnRHR) small molecule agonists, calcium flux assay in GnRHR-HEK293 cells (AID 1920063); also: nearly all actives have a fitted effect of over 35% in size
Outline: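 HEK293 cells stably expressing human GnRHR were dye-loaded for 1 h at 37 C. Compound was added in agonist mode and fluorescence (Ex/Em 480/540) recorded kinetically for 3 min. Fifteen concentrations, triplicates.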
% is scaled to controls: 0 for no effect and ±100 for the full control effect.

Chain of Muscarinic acetylcholine receptor M1 (Homo sapiens) (P11229 whole entry, looked up): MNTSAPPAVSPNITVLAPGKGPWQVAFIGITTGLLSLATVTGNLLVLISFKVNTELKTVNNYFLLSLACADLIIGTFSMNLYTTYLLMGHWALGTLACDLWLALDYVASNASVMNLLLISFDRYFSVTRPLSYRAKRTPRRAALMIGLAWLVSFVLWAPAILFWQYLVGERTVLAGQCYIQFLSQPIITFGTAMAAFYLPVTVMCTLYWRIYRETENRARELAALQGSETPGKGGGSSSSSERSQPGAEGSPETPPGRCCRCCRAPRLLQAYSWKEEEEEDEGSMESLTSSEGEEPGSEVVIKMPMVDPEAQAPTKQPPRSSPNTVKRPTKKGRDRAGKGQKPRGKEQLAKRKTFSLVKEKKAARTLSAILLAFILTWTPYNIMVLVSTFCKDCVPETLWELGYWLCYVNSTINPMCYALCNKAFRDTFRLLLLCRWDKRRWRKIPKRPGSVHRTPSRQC
Chain of KiSS-1 receptor (Homo sapiens) (Q969F8 whole entry, looked up): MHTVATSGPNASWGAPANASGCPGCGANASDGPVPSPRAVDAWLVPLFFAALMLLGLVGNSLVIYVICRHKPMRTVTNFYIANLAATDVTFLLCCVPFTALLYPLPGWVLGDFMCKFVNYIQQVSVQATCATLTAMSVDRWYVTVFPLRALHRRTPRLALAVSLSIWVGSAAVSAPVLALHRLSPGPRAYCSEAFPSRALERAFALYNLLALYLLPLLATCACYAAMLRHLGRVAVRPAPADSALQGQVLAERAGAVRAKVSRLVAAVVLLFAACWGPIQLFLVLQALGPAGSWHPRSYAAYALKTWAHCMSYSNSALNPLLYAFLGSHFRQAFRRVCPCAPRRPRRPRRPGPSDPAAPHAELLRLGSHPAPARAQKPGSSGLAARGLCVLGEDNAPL
Chain of Gonadotropin-releasing hormone receptor (Homo sapiens) (P30968 whole entry, looked up): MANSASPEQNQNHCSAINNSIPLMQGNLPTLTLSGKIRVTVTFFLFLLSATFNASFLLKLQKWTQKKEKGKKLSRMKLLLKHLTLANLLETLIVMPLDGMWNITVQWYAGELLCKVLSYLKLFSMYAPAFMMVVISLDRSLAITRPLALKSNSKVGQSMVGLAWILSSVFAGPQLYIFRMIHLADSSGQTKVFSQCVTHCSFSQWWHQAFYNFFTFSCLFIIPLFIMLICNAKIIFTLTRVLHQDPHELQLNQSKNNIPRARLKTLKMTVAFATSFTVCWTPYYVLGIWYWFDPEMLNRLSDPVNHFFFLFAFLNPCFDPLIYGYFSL
Chain of Beta-2 adrenergic receptor (Homo sapiens) (P07550 whole entry, looked up): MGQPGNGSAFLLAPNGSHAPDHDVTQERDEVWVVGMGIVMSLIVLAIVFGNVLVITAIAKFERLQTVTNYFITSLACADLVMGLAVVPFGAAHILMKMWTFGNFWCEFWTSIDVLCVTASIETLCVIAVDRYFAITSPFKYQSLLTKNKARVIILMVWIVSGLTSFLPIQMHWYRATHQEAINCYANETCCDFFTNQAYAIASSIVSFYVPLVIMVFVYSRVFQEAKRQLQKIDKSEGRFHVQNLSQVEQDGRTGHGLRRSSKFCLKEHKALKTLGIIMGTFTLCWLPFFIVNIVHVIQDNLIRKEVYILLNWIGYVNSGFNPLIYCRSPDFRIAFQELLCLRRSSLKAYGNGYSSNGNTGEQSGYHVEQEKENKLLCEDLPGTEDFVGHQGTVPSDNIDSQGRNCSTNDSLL
Chain of D(2) dopamine receptor (Homo sapiens) (P14416 whole entry, looked up): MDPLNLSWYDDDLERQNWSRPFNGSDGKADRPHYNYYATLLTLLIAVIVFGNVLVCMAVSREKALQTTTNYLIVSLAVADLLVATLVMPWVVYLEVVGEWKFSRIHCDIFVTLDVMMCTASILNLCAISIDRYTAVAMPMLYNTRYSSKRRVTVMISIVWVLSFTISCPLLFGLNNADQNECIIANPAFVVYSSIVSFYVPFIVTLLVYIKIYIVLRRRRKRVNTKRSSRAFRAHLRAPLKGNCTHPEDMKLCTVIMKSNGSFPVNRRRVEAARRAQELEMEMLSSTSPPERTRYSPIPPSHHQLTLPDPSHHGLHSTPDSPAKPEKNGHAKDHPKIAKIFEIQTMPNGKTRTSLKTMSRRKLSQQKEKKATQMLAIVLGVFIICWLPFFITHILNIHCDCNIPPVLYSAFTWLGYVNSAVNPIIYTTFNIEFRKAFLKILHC
Chain of 5-hydroxytryptamine receptor 2A (Homo sapiens) (P28223 whole entry, looked up): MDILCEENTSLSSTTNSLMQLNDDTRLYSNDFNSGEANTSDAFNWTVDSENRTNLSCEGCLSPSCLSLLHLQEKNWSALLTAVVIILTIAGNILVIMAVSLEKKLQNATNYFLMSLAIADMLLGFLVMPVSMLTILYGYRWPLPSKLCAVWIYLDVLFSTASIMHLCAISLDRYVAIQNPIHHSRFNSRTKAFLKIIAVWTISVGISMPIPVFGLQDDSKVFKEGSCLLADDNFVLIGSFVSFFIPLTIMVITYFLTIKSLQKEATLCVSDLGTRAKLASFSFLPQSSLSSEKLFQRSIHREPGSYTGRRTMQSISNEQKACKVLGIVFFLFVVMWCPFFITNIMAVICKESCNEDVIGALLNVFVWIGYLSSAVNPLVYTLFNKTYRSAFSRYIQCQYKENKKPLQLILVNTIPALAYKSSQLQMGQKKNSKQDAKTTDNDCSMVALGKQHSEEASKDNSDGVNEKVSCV

NO
inactive: Potency [1] | Potency [2] | Potency [3] | Potency [4] | Potency [5] | Potency [6] | Potency [7] | Potency [8] | Potency [9] | Potency [10] | Potency [11] | Potency [12] | Potency [13] | Potency [14] | Potency [15] | Potency [16]

CCCCCCCCCCOC(=O)c1ccccc1C(=O)OCCCCCCCC
inactive: Potency [1] | Potency [2] | Potency [17] | Potency [18] | Potency [3] | Potency [4] | Potency [5] | Potency [6] | Potency [7] | Potency [8] | Potency [10] | Potency [11] | Potency [12] | Potency [13] | Potency [14] | Potency [15] | Potency [16]

CC(C)(C)C1CCC(CC2=C(O)c3ccccc3C(=O)C2=O)CC1 (stereo unspecified)
active: Potency [1] 29.8 µM
inactive: Potency [2] | Potency [17] | Potency [18] | Potency [3] | Potency [5] | Potency [6] | Potency [8] | Potency [9] | Potency [10] | Potency [11] | Potency [13] | Potency [14] | Potency [15] | Potency [16]

CCN1CCOCC1
inactive: Potency [1] | Potency [2] | Potency [17] | Potency [18] | Potency [4] | Potency [6] | Potency [7] | Potency [8] | Potency [9] | Potency [10] | Potency [11] | Potency [12] | Potency [13] | Potency [14] | Potency [15] | Potency [16]

CC1(O)CSC(C)(O)CS1 (stereo unspecified)
inactive: Potency [20] | Potency [2] | Potency [17] | Potency [18] | Potency [3] | Potency [4] | Potency [5] | Potency [6] | Potency [7] | Potency [9] | Potency [10] | Potency [11] | Potency [12] | Potency [13] | Potency [14] | Potency [15] | Potency [16]
active: Potency [19] 30.6 µM

C=CC(=C)CCC=C(C)C
active: Potency [19] 68.6 µM
inactive: Potency [20] | Potency [2] | Potency [17] | Potency [18] | Potency [3] | Potency [4] | Potency [5] | Potency [6] | Potency [7] | Potency [8] | Potency [9] | Potency [10] | Potency [11] | Potency [12] | Potency [13] | Potency [14] | Potency [15] | Potency [16]

Oc1c(I)cc(Cl)c2cccnc12
active: Potency [19] 2.16 µM and 3.35 µM | Potency [5] 14.1 µM
inactive: Potency [20] | Potency [2] | Potency [17] | Potency [18] | Potency [3] | Potency [4] | Potency [6] | Potency [7] | Potency [8] | Potency [9] | Potency [10] | Potency [11] | Potency [12] | Potency [13] | Potency [14] | Potency [15] | Potency [16]

CC1=NN(c2ccc(S(=O)(=O)O)cc2)C(=O)C1N=Nc1ccccc1 (stereo unspecified)
inactive: Potency [19] | Potency [20] | Potency [2] | Potency [17] | Potency [18] | Potency [3] | Potency [4] | Potency [5] | Potency [6] | Potency [7] | Potency [8] | Potency [9] | Potency [10] | Potency [11] | Potency [12] | Potency [13] | Potency [14] | Potency [15] | Potency [16]

CCOc1ccc(N=Nc2ccc(/C=C/c3ccc(N=Nc4ccc(OCC)cc4)cc3S(=O)(=O)O)c(S(=O)(=O)O)c2)cc1
inactive: Potency [19] | Potency [20] | Potency [2] | Potency [17] | Potency [18] | Potency [3] | Potency [4] | Potency [5] | Potency [6] | Potency [7] | Potency [8] | Potency [9] | Potency [10] | Potency [11] | Potency [12] | Potency [14] | Potency [15] | Potency [16]

Cc1c(C(=O)NN2CCCCC2)nn(-c2ccc(Cl)cc2Cl)c1-c1ccc(Cl)cc1
inactive: Potency [19] | Potency [20] | Potency [2] | Potency [17] | Potency [18] | Potency [3] | Potency [4] | Potency [5] | Potency [6] | Potency [8] | Potency [9] | Potency [10] | Potency [11] | Potency [12] | Potency [13] | Potency [14] | Potency [15] | Potency [16]

CCCCCCCC/C=C/CCCCCCCC1=NCCN1CCO
inactive: Potency [19] | Potency [20] | Potency [2] | Potency [17] | Potency [18] | Potency [3] | Potency [4] | Potency [5] | Potency [6] | Potency [7] | Potency [9] | Potency [11] | Potency [12] | Potency [15]

NS(=O)(=O)c1cc2c(cc1Cl)NC(CSCc1ccccc1)=NS2(=O)=O
inactive: Potency [19] | Potency [20] | Potency [2] | Potency [17] | Potency [18] | Potency [3] | Potency [4] | Potency [5] | Potency [6] | Potency [7] | Potency [9] | Potency [10] | Potency [11] | Potency [12] | Potency [13] | Potency [14] | Potency [15]

CN1CCN(c2cc3c(nn2)Oc2ccccc2N3C)CC1
inactive: activity, positive = activation [19] 17.2% [at 19 µM] | activity change [20] -0.362% [at 11.8 µM, stronger effect = higher value] | activation [2] -0.078% [at 15.8 µM] | activation [17] -0.0481% [at 11.8 µM] | activation [18] -1.74% [at 13.5 µM] | activation [3] 0.736% [at 13.6 µM] | activity change, negative = cytotoxicity [4] -6.1% [at 13.5 µM] | activity change, negative = cytotoxicity [5] 0.69% [at 13.5 µM] | activity change, negative = cytotoxicity [6] -9.68% [at 13.5 µM] | activation [7] 6.54% [at 13.5 µM] | activation [9] -12.8% [at 15.9 µM] | activity, negative = inhibition [10] -12.9% [at 12.6 µM] | activation [11] 3.18% [at 15.8 µM] | activity change, negative = inhibition [13] 0.639% [at 18.9 µM] | activity change, negative = inhibition [14] 3.6% [at 19 µM] | activation [15] 11.1% [at 19 µM] | activity change, negative = inhibition [16] -3.28% [at 18.9 µM]

Cc1oc2c(NC(=O)c3c(Cl)cccc3Cl)cccc2c1C(C)(C)O
inactive: Potency [19] | Potency [20] | Potency [2] | Potency [17] | Potency [18] | Potency [3] | Potency [4] | Potency [5] | Potency [6] | Potency [7] | Potency [8] | Potency [9] | Potency [10] | Potency [11] | Potency [12] | Potency [13] | Potency [14] | Potency [15]
